# Experimental data: article PMC11006913
# Where a chain is given by its changes, count along the chain named.
# Columns and labels:
# Assay in all cases: PBM; 200 nM protein, PBS
# Details in all cases: dsDNA, one strand shown
# NKX2-6 [1] = molecular target: T1, NKX2-6 (Homo sapiens, UniProt A6NCS4 118-204, R150C)
# T1 sequence: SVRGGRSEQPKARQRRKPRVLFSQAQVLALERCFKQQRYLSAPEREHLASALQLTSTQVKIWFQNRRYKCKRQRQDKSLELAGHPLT
# NKX3-2 [2] = molecular target: NKX3-2 (Homo sapiens, UniProt P78367 192-278, P234S)
# NKX3-2 [3] = molecular target: NKX3-2 (Homo sapiens, UniProt P78367 192-278)
# HOXC9 [4] = molecular target: HOXC9 (Homo sapiens, UniProt P31274 178-260)
# MSX2 [5] = molecular target: MSX2 (Homo sapiens, UniProt P35548 130-214)
# HOXC9 [6] = molecular target: HOXC9 (Homo sapiens, UniProt P31274 178-260, R222W)
# MSX2 [7] = molecular target: MSX2 (Homo sapiens, UniProt P35548 130-214, F161Y)
# NKX2-6 [8] = molecular target: T2, NKX2-6 (Homo sapiens, UniProt A6NCS4 118-204)
# T2 sequence: T1 sequence with C33R
# NKX2-6 [9] = molecular target: T3, NKX2-6 (Homo sapiens, UniProt A6NCS4 118-204, F151L)
# T3 sequence: T1 sequence with C33R, F34L
# HOXA4 = HOXA4 (Homo sapiens, UniProt Q00056 201-287)
# PROP1 [10] = molecular target: PROP1 (Homo sapiens, UniProt O75360 56-141)
# PROP1 [11] = molecular target: PROP1 (Homo sapiens, UniProt O75360 56-141, R99H)
# PROP1 [12] = molecular target: PROP1 (Homo sapiens, UniProt O75360 56-141, F88S)
# HOXC9 [13] = molecular target: HOXC9 (Homo sapiens, UniProt P31274 178-260, R193K)
# ALX3 [14] = molecular target: ALX3 (Homo sapiens, UniProt O95076 139-225, N203Q)
# ALX3 [15] = molecular target: ALX3 (Homo sapiens, UniProt O95076 139-225)
# ALX3 [16] = molecular target: ALX3 (Homo sapiens, UniProt O95076 139-225, L168Q)
# ALX3 [17] = molecular target: ALX3 (Homo sapiens, UniProt O95076 139-225, L168V)
# ALX3 [18] = molecular target: ALX3 (Homo sapiens, UniProt O95076 139-225, N203S)
# PITX2 = PITX2 (Homo sapiens, UniProt Q99697 72-157)
# MSX2 [19] = molecular target: MSX2 (Homo sapiens, UniProt P35548 130-214, R199I)
# Chain of MSX2 (Homo sapiens, UniProt P35548 130-214, R199I) (P35548 130-214 R199I): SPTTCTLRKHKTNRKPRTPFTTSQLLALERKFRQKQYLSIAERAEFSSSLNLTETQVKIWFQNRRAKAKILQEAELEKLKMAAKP
# Chain of NKX3-2 (Homo sapiens, UniProt P78367 192-278) (P78367 192-278): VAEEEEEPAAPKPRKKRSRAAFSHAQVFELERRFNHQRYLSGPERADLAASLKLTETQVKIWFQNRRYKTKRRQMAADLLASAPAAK
# Chain of HOXC9 (Homo sapiens, UniProt P31274 178-260) (P31274 178-260): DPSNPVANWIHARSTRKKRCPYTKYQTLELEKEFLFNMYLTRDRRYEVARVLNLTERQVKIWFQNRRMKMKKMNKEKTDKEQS
# Chain of NKX3-2 (Homo sapiens, UniProt P78367 192-278, P234S) (P78367 192-278 P234S): as the sequence (P78367 192-278) above, with P43S counted along it
# Chain of HOXC9 (Homo sapiens, UniProt P31274 178-260, R222W) (P31274 178-260 R222W): as the sequence (P31274 178-260) above, with R45W counted along it
# Chain of MSX2 (Homo sapiens, UniProt P35548 130-214) (P35548 130-214): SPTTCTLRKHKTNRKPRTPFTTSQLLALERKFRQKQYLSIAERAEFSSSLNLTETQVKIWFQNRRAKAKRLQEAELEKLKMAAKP
# Chain of MSX2 (Homo sapiens, UniProt P35548 130-214, F161Y) (P35548 130-214 F161Y): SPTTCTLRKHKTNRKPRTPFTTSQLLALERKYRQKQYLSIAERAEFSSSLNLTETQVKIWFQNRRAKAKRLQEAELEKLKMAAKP
# Chain of PROP1 (Homo sapiens, UniProt O75360 56-141, R99H) (O75360 56-141 R99H): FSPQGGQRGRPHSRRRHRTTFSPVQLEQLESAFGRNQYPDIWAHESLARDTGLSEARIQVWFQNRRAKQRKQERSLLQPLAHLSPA
# Chain of PROP1 (Homo sapiens, UniProt O75360 56-141) (O75360 56-141): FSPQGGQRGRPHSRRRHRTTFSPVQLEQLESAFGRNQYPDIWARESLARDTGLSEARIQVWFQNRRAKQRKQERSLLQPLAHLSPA
# Chain of PROP1 (Homo sapiens, UniProt O75360 56-141, F88S) (O75360 56-141 F88S): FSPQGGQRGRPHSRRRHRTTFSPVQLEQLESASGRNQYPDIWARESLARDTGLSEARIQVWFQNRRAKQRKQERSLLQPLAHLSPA
# Chain of ALX3 (Homo sapiens, UniProt O95076 139-225, L168Q) (O95076 139-225 L168Q): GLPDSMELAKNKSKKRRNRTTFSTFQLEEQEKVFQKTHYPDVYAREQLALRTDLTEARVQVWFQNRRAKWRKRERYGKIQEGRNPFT
# Chain of ALX3 (Homo sapiens, UniProt O95076 139-225, L168V) (O95076 139-225 L168V): as the sequence (O95076 139-225 L168Q) above, with Q30V counted along it
# Chain of HOXC9 (Homo sapiens, UniProt P31274 178-260, R193K) (P31274 178-260 R193K): as the sequence (P31274 178-260) above, with R16K counted along it
# Chain of HOXA4 (Q00056 201-287): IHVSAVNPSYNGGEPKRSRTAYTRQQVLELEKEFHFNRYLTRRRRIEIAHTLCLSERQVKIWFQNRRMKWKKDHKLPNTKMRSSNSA
# Chain of ALX3 (Homo sapiens, UniProt O95076 139-225) (O95076 139-225): as the sequence (O95076 139-225 L168Q) above, with Q30L counted along it
# Chain of ALX3 (Homo sapiens, UniProt O95076 139-225, N203S) (O95076 139-225 N203S): as the sequence (O95076 139-225 L168Q) above, with Q30L, N65S counted along it
# Chain of ALX3 (Homo sapiens, UniProt O95076 139-225, N203Q) (O95076 139-225 N203Q): as the sequence (O95076 139-225 L168Q) above, with Q30L, N65Q counted along it
sequence,measurement,setting,value
AAGTGGTG,binding signal,NKX2-6 [1],"11.6 upbm affinity estimate (log intensity, higher = more binding, comparable within an allelic series)"
same,binding signal,NKX3-2 [2],"12.7 upbm affinity estimate (log intensity, higher = more binding, comparable within an allelic series)"
same,binding signal,NKX3-2 [3],"12.8 upbm affinity estimate (log intensity, higher = more binding, comparable within an allelic series)"
ACCCTTAT,binding signal,HOXC9 [4],"10.8 upbm affinity estimate (log intensity, higher = more binding, comparable within an allelic series)"
same,binding signal,MSX2 [5],"10.8 upbm affinity estimate (log intensity, higher = more binding, comparable within an allelic series)"
same,binding signal,HOXC9 [6],"10.2 upbm affinity estimate (log intensity, higher = more binding, comparable within an allelic series)"
same,binding signal,MSX2 [7],"10.7 upbm affinity estimate (log intensity, higher = more binding, comparable within an allelic series)"
TACACTCA,binding signal,NKX2-6 [1],"11.1 upbm affinity estimate (log intensity, higher = more binding, comparable within an allelic series)"
same,binding signal,NKX3-2 [2],"11.9 upbm affinity estimate (log intensity, higher = more binding, comparable within an allelic series)"
same,binding signal,NKX3-2 [3],"12 upbm affinity estimate (log intensity, higher = more binding, comparable within an allelic series)"
GATAAGTA,binding signal,NKX2-6 [1],"11.6 upbm affinity estimate (log intensity, higher = more binding, comparable within an allelic series)"
same,binding signal,NKX2-6 [8],"13.3 upbm affinity estimate (log intensity, higher = more binding, comparable within an allelic series)"
same,binding signal,NKX2-6 [9],"10.6 upbm affinity estimate (log intensity, higher = more binding, comparable within an allelic series)"
GACCCGAC,binding signal,NKX2-6 [1],"9.44 upbm affinity estimate (log intensity, higher = more binding, comparable within an allelic series)"
same,binding signal,NKX3-2 [2],"10.7 upbm affinity estimate (log intensity, higher = more binding, comparable within an allelic series)"
same,binding signal,NKX3-2 [3],"10.7 upbm affinity estimate (log intensity, higher = more binding, comparable within an allelic series)"
ATTGCGCA,binding signal,HOXC9 [4],"10.8 upbm affinity estimate (log intensity, higher = more binding, comparable within an allelic series)"
same,binding signal,HOXC9 [6],"10.1 upbm affinity estimate (log intensity, higher = more binding, comparable within an allelic series)"
ATGAGAAT,binding signal,HOXC9 [4],"10.8 upbm affinity estimate (log intensity, higher = more binding, comparable within an allelic series)"
same,binding signal,HOXA4,"11.2 upbm affinity estimate (log intensity, higher = more binding, comparable within an allelic series)"
GGGGGACC,binding signal,NKX2-6 [1],"8.9 upbm affinity estimate (log intensity, higher = more binding, comparable within an allelic series)"
same,binding signal,NKX2-6 [8],"9.01 upbm affinity estimate (log intensity, higher = more binding, comparable within an allelic series)"
same,binding signal,NKX2-6 [9],"8.91 upbm affinity estimate (log intensity, higher = more binding, comparable within an allelic series)"
AAGTGGGG,binding signal,NKX2-6 [1],"11.7 upbm affinity estimate (log intensity, higher = more binding, comparable within an allelic series)"
same,binding signal,NKX3-2 [2],"12.7 upbm affinity estimate (log intensity, higher = more binding, comparable within an allelic series)"
same,binding signal,NKX3-2 [3],"12.8 upbm affinity estimate (log intensity, higher = more binding, comparable within an allelic series)"
CACAGGCC,binding signal,NKX2-6 [1],"9.58 upbm affinity estimate (log intensity, higher = more binding, comparable within an allelic series)"
same,binding signal,PROP1 [10],"6.73 upbm affinity estimate (log intensity, higher = more binding, comparable within an allelic series)"
same,binding signal,PROP1 [11],"6.9 upbm affinity estimate (log intensity, higher = more binding, comparable within an allelic series)"
same,binding signal,PROP1 [12],"6.72 upbm affinity estimate (log intensity, higher = more binding, comparable within an allelic series)"
ACCTGGTG,binding signal,NKX2-6 [1],"9.61 upbm affinity estimate (log intensity, higher = more binding, comparable within an allelic series)"
same,binding signal,PROP1 [10],"6.8 upbm affinity estimate (log intensity, higher = more binding, comparable within an allelic series)"
same,binding signal,PROP1 [11],"6.74 upbm affinity estimate (log intensity, higher = more binding, comparable within an allelic series)"
same,binding signal,PROP1 [12],"6.77 upbm affinity estimate (log intensity, higher = more binding, comparable within an allelic series)"
GCTCTTAA,binding signal,HOXC9 [4],"11 upbm affinity estimate (log intensity, higher = more binding, comparable within an allelic series)"
same,binding signal,HOXC9 [6],"10.2 upbm affinity estimate (log intensity, higher = more binding, comparable within an allelic series)"
CATGGTAA,binding signal,HOXC9 [4],"10.9 upbm affinity estimate (log intensity, higher = more binding, comparable within an allelic series)"
same,binding signal,HOXC9 [13],"11 upbm affinity estimate (log intensity, higher = more binding, comparable within an allelic series)"
GGGGGCGA,binding signal,NKX2-6 [1],"9.39 upbm affinity estimate (log intensity, higher = more binding, comparable within an allelic series)"
same,binding signal,ALX3 [14],"7.73 upbm affinity estimate (log intensity, higher = more binding, comparable within an allelic series)"
same,binding signal,ALX3 [15],"7.8 upbm affinity estimate (log intensity, higher = more binding, comparable within an allelic series)"
same,binding signal,ALX3 [16],"7.65 upbm affinity estimate (log intensity, higher = more binding, comparable within an allelic series)"
same,binding signal,ALX3 [17],"7.66 upbm affinity estimate (log intensity, higher = more binding, comparable within an allelic series)"
same,binding signal,ALX3 [18],"7.72 upbm affinity estimate (log intensity, higher = more binding, comparable within an allelic series)"
ATCACTTA,binding signal,NKX2-6 [1],"11.6 upbm affinity estimate (log intensity, higher = more binding, comparable within an allelic series)"
same,binding signal,NKX2-6 [8],"13.3 upbm affinity estimate (log intensity, higher = more binding, comparable within an allelic series)"
same,binding signal,NKX2-6 [9],"10.4 upbm affinity estimate (log intensity, higher = more binding, comparable within an allelic series)"
GCCGACCA,binding signal,NKX2-6 [1],"9.61 upbm affinity estimate (log intensity, higher = more binding, comparable within an allelic series)"
same,binding signal,PITX2,"7.83 upbm affinity estimate (log intensity, higher = more binding, comparable within an allelic series)"
AATTTTTA,binding signal,MSX2 [19],"11.1 upbm affinity estimate (log intensity, higher = more binding, comparable within an allelic series)"
same,binding signal,MSX2 [5],"11.9 upbm affinity estimate (log intensity, higher = more binding, comparable within an allelic series)"
same,binding signal,MSX2 [7],"11.6 upbm affinity estimate (log intensity, higher = more binding, comparable within an allelic series)"
